In ChEMBL document CHEMBL3988442, “University of Dundee, Small-Polar-MMV Screening Library” (2021) one finds Percent Effect data, which are given here for 112 molecules.

The whole screen tested about 69,000 compounds, of which about 420 (0.61%) showed an effect of 50% or more. Shown is part of a subset that was picked to be rich in strong results.

In the assay the target is T1, Histidine--tRNA ligase (Leishmania infantum) (UniProt A4I591).
T1 sequence (whole entry): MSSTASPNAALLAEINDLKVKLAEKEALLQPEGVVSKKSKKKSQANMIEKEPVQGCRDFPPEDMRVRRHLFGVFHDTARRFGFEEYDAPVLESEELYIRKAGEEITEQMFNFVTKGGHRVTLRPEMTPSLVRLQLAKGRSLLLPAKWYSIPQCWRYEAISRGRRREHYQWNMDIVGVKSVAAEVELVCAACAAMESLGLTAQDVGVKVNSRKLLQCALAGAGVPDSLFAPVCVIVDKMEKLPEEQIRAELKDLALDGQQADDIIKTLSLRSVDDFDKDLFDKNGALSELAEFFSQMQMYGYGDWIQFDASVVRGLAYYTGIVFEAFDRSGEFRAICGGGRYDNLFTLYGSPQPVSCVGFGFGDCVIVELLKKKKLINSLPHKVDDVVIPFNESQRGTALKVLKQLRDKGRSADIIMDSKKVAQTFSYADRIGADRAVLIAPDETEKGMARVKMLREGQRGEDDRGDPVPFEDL
Description: Leishmania infantum Histidine tRNA synthetase (LdHisRS). Conditions: 30 µM. The format is functional. Details: scale not given: in the data most compounds retested in dose-response had high values.
As to `CCN(CC)[C@H]1COC[C@@H]2CN(Cc3cnn(C)c3)C[C@@H]21`, the Percent Effect is 15.8%.
The value for `O=C1CC[C@H](C(=O)Nc2cnn(-c3ccccc3Br)c2)N1` was 7.32%; that for `CCCn1nc2c(cc1=O)CN(Cc1nc(-c3ccoc3)no1)CC2` was 2.67%.
In the case of `Cn1nc2c(cc1=O)CN(Cc1nc(-c3cccs3)no1)CC2`, the Percent Effect was 20.3%.
The figure for `CCCn1nc2c(cc1=O)CN(CCS(C)(=O)=O)CC2` is 40.5%; for `c1ccc2c(c1)CCN(c1nc(-c3ccncc3)nc3c1CCNC3)C2` it is 101%; for `Cn1cc(N2C(=O)C[C@@H]3[C@@H]2CCN3C(=O)c2ccco2)cn1` it is 16%.
On to `CCOc1ccc2nc(CN3CCC(CN)C3)ccc2c1` (configuration not stated), for which the Percent Effect was 52.2%.
Take `Cc1cc(C(=O)NCc2cccnc2N2CCc3ccccc3C2)[nH]n1`: the Percent Effect is 21.4%.
With `COc1cc(CNCCc2cnn(C)c2)cc2c1OCCO2`, the Percent Effect came to 24.8%.
Turning to `Cc1cccc(CN2C[C@@H]3CN(C4CCOCC4)C[C@@H]3C2=O)c1`, the Percent Effect is 19.7%.
For the molecule `CCN1CCO[C@@H]2CN(C(=O)c3ccc4[nH]ccc4c3)CC[C@@H]2C1`, the Percent Effect is 26%.
The figure for `COCC1c2c(cnn2C)CCN1C(=O)c1cscn1` (configuration not stated) is 11.7%.
The value for `Cc1csc(CN2C[C@@H]3COC[C@]3(C(=O)NCc3ccco3)C2)n1` was 7%.
The value for `CC(C)CC(=O)N1CC[C@H]2N(C)CC[C@@]2(C(=O)Nc2ccccc2)CC1` was 15.4%; that for `NC(=O)c1cnc2n1CCN(C(=O)c1ccc(-c3cc[nH]n3)cc1)C2` was 14.9%; that for `CN1CCCC(Cc2ccnc3ccncc23)CC1` (configuration not stated) was 0%.
As to `COc1ccsc1C(=O)NCCNc1ccccc1`, the Percent Effect is 11.7%.
The figure for `CCCN1C[C@H]2CC[C@@H]1CN(Cc1ccc(Cn3cccn3)cc1)C2` is 17.5%.
Turning to `CN(C)S(=O)(=O)N1CC[C@]2(O)CCN(c3cc(C#N)ccn3)C[C@@H]2C1`, the Percent Effect was 15.7%.
The value for `O=C1CO[C@H]2CN(S(=O)(=O)c3ccccc3)C[C@H]2N1CC1CCCCC1` was 27.8%; that for `CS(=O)(=O)N1CCO[C@@H]2CN(C(=O)N3CCOCC3)CC[C@@H]2C1` was 4.5%.
The figure for `CN(C(=O)c1ccccn1)c1nnc(C2CCOC2)s1` (configuration not stated) is 5.59%; for `CC(=O)N1[C@H](Cn2cncn2)C[C@@H]2CN(CC3CC3)CC[C@@H]21` it is 11.1%.
Turning to `O=C1NCC2(CCCN(C(=O)Cn3nc4ccccc4n3)CC2)O1` (configuration not stated), the Percent Effect was determined as 6.45%.
Take `CN1CCN(Cc2cnn(-c3ccccc3Cl)c2)[C@H]2CS(=O)(=O)C[C@H]21`: the Percent Effect worked out at 5.71%.
As for `COCCNC(=O)Cn1c(-c2ccco2)cc2cccnc21`, the Percent Effect was 14.8%.
The value for `Cc1cc(CN2CCN(CC3CC3)[C@@H]3CS(=O)(=O)C[C@@H]32)cc(C)c1O` was 8.33%.
As to `Cc1oncc1C(=O)N[C@@H]1CN(c2ncccn2)C[C@@H]2CCCO[C@@H]21`, the Percent Effect was 20%.
As to `CN(C)C(=O)c1cccc(NC(=O)Cc2cc(F)ccc2F)n1`, the Percent Effect is 19.7%.
Turning to `CCOCC(=O)N1C[C@@H]2CC[C@H](Oc3ccccc3)[C@@H]2C1`, the Percent Effect stood at 26.3%.
Regarding `Cc1ccc(CN2CCN(Cc3nccn3C)[C@H]3CS(=O)(=O)C[C@H]32)o1`, the Percent Effect is 16.8%.
Take `O=C1CCC(C(=O)Nc2ccc(=O)n(Cc3ccc(Cl)c(Cl)c3)c2)N1` (configuration not stated): the Percent Effect stood at 95.2%.
As to `COc1ccccc1OCCNC(=O)CN1CCc2cncnc2C1`, the Percent Effect is 20.2%.
The value for `NC(=O)c1ccccc1-n1cc(-c2cccc(C(=O)O)c2)cn1` was 52.6%; that for `Cc1ncsc1CN1C[C@@H]2CN(S(C)(=O)=O)CCO[C@@H]2C1` was 20%.
The value for `O=C(N[C@@H]1CN(c2ncccn2)C[C@@H]2CCCO[C@@H]21)c1cccnc1` was 2.86%.
The value for `Cc1ncsc1CN1C[C@@H]2COC[C@]2(CNC(=O)c2ccccc2)C1` was 20.5%; that for `c1cnc(N2CCC3(CC2)CN(CC2CC2)c2ccccc23)nc1` was 70.7%.
Consider `O=C(NCc1ccco1)[C@H]1CC[C@@H]2[C@@H](CCN2Cc2cccnc2)O1`, for which the Percent Effect is 23.3%.
Regarding `O=C(NCc1cnn2cccnc12)c1cccc(CC2CCNCC2)c1`, the Percent Effect came out at 60%.
`CC(CCc1ccccc1F)C(=O)NS(C)(=O)=O` (configuration not stated): the Percent Effect amounted to 16.9%.
For `N#CCCSc1sc2c(O)cc(O)nc2c1C#N`, the Percent Effect came to 74.2%.
As to `COc1ccc(C(C)=O)cc1CN1CCn2cccc2C1C` (configuration not stated), the Percent Effect turned out to be 52.7%.
The figure for `Cc1cc(CN2CCc3cncnc3C2)on1` is 24%; for `NC(=O)c1cc(-n2cc(-c3cccc(C(=O)O)c3)cn2)cs1` it is 10.5%.
The figure for `c1ccc(Oc2cccc(OC34CCCN(CC3)C4)c2)cc1` (configuration not stated) is 51%.
`O=C(Nc1c(N2CCCC2)cccc1N1CCCC1)c1cnsn1`: the Percent Effect came to 15.4%.
The figure for `Cc1cc(C)n(CC(=O)N2C[C@@H]3CC[C@H](C2)N(CC2CCC2)C3)c(=O)n1` is 57.1%; for `CC(=O)N1CCO[C@@H]2CN(S(=O)(=O)c3ccc(C)cc3)CC[C@@H]2C1` it is 50.9%.
Take `Cc1ccc(NC2CCN(C(=O)CCc3ccco3)CC2)nn1`: the Percent Effect was determined as 27.7%.
The value for `COc1ccc(-n2cc(CCO)cn2)cc1C(N)=O` was 34.2%; that for `Cc1nccn1-c1cccc(C2CCCN(C3CCCC3)C2)n1` (configuration not stated) was 65.2%; that for `CS(=O)(=O)N1C[C@@H](NC(=O)c2ccno2)[C@@H]2OCCC[C@@H]21` was -4.54%.
The figure for `CCS(=O)(=O)Nc1ccc2c(c1)C1(CCOCC1)CN2C` is 51.5%; for `CC(=O)N1CCN(C(=O)CNc2ccc3sccc3c2)CC1` it is 27.2%; for `N#Cc1cccc(CN2CCN(C(=O)C3CCC3)[C@@H]3CS(=O)(=O)C[C@@H]32)c1` it is 23.3%.
The value for `CCC1CN(CC(=O)NCCN2CCCC2)c2ccccc2S1` (configuration not stated) was 31.5%.
In the case of `O=C(Cn1c(-c2ccco2)cc2cccnc21)N1CCCC1`, the Percent Effect came to 76.5%.
The figure for `CCc1ccc2c(C3CN(S(C)(=O)=O)C3)ncn2c1` is 12.6%.
The value for `CCN1CC2(CCOCC2)c2cc(NS(=O)(=O)CC)ccc21` was 75.2%.
Turning to `Cc1nnsc1CNC(=O)Nc1cccc(N2CCN(C)C2=O)c1`, the Percent Effect was found to be 11.8%.
The figure for `COc1cnc(N2CC(N3CCOCC3)C2)nc1-c1ccnn1C` is 92.2%; for `CC(=O)N1CCO[C@@H]2CN(Cc3cccc(Cl)c3)C[C@@H]2C1` it is 15.3%.
On to `O=C(Cc1ccsc1)N1C[C@@H]2COC[C@]2(COc2cccnc2)C1`, for which the Percent Effect worked out at 15.4%.
Take `Cc1nnc(N2CCc3cnc(C(C)C)nc3C2)c(C#N)c1C`: the Percent Effect is 46.7%.
With `NC[C@H]1CC[C@H](C(NC(=O)C2CC2)c2ccccn2)CC1` (some centres not stated), the Percent Effect turned out to be 18.8%.
The figure for `O=S(=O)(c1cccs1)N1CC[C@H]2[C@H]1CCN2c1ncccn1` is 11.7%; for `COc1cccc(-c2ccc(CNC(=O)c3ccc(=O)n(C)c3)cc2)c1` it is 14.6%; for `CN(C)c1nc2c(c(N3CCc4c(c(CO)nn4C)C3)n1)CCNC2` it is 11.4%.
Consider `Cn1cc(-c2c(C#N)c(N)nc3c2CCc2[nH]ccc2-3)cn1`, for which the Percent Effect turned out to be 97.4%.
As for `c1cc2nccc(CC3CCCN(C4CCOCC4)CC3)c2cn1` (configuration not stated), the Percent Effect is 22.7%.
The value for `c1ccc(OC2COC3(CCN(Cc4ccccn4)CC3)C2)cc1` (configuration not stated) was 15%; that for `COCC(=O)N1C[C@H]2CNC[C@@]2(C(=O)NCc2cc(C)n[nH]2)C1` was 1.43%.
Consider `Cc1ccn(C)c(=O)c1NC(=O)N(C)Cc1cccc(OC(C)C)c1`, for which the Percent Effect amounted to 77.5%.
The value for `O=C(CC1CCCCC1)N1C[C@H]2CC[C@@H]1CN(Cc1cccnc1)C2` was 9.68%.
The value for `c1cncc(-c2ccc3c(c2)C2(CC3)CCN(c3nncs3)CC2)c1` was 53.3%; that for `CN(C)C(=O)CCCn1ccc(NC(=O)NCc2cccc(F)c2)n1` was 2.08%; that for `CO[C@H]1CCN(C(=O)c2ccsc2)[C@@H]2CN(CC3CC3)C[C@H]12` was 5.77%.
The value for `Cc1nc(CN2CCO[C@H]3CN(C(=O)c4cccn4C)C[C@H]32)cs1` was 10.5%.
Regarding `O=C1CCCC2=C1C(c1ccc(F)cc1F)Nc1nonc1N2` (configuration not stated), the Percent Effect came out at 14.6%.
As for `c1ccc(Cn2cc(CNCC3CCCN3c3cccnn3)cn2)cc1` (configuration not stated), the Percent Effect is 53%.
In the case of `CNc1nc2c(s1)C(c1c(F)cccc1Cl)CC(=O)N2` (configuration not stated), the Percent Effect was found to be 120%.
The figure for `Fc1ccc(F)c(CN2CCC(c3cc4ncccc4cn3)CC2)c1` is 35.2%; for `Cc1csc(NC(=O)CN2CCc3nn(C)c(=O)cc3C2)n1` it is 24.2%; for `O=S(=O)(N1CCCC1)N1CC[C@H](c2ccccc2)[C@H]2NCCCC[C@H]21` it is 26.3%.
In the case of `COc1cccn(CC(=O)N(C)CCSC)c1=O`, the Percent Effect worked out at 32%.
The value for `COc1cccn(CC(=O)N(C)CCC2CCOCC2)c1=O` was 91.2%; that for `O=C(NC[C@]12COC[C@H]1CN(Cc1nccs1)C2)c1ccccc1` was 17.5%; that for `Cc1nc(C)n(CC2CCCN2Cc2nc3ccccc3nc2C)n1` (configuration not stated) was 17.6%.
The figure for `Cn1cc(NC(=O)N2CCC(CN3CCCC3)CC2)ccc1=O` is 6.38%; for `O=C(c1cncc(N2CCCC3(CCNCC3)CC2)n1)N1CCCCC1` it is 31.7%; for `NCC1CCN(C2CCN(c3ccc(-c4ccco4)cc3)CC2)C1` (configuration not stated) it is 64.3%.
Turning to `Cc1noc(C)c1C(=O)N1C[C@@H]2CCCO[C@@H]2[C@H](N(C)C)C1`, the Percent Effect is 7.96%.
The figure for `CCOc1ccc2[nH]c(=O)c(CN3CCCC3c3ccccn3)cc2c1` (configuration not stated) is 53%; for `Cc1cccc(C)c1OCC(=O)Nc1cccn(C)c1=O` it is 21%; for `Cc1nc(CN2C(=O)CC[C@H]3[C@@H]2CCN3C(=O)c2ccsc2)cs1` it is 16.5%.
The value for `O=C(Nc1cnn(Cc2ccc(F)cc2Cl)c1)C1CC1` was 15.9%; that for `COc1ccc(CN2C[C@@H]3COC[C@@H](N4CCN(C)CC4)[C@@H]3C2)cc1` was 17%; that for `COc1ccccc1S(=O)(=O)Nc1cnc(O)cc1C` was 20.5%.
The value for `Cc1cccc(S(=O)(=O)N2CC[C@H]3CO[C@H](CN(C)C)[C@H]3C2)c1` was 0.917%; that for `Cc1cc(F)ccc1NC(=O)Cn1cc(C(=O)O)ccc1=O` was 21.7%; that for `COc1ccc(C(NCc2cccc(C#N)c2)C2CC2)cc1` (configuration not stated) was 3.8%.
Consider `CC(=O)Nc1ccc2nc(-c3nccn3CCCN(C)C)ccc2c1`, for which the Percent Effect came out at 12.8%.
The figure for `NC(=O)CN1CCN(CC2CC2)c2ccccc21` is 56.2%; for `Cc1c(-c2cc(C(F)(F)F)nc(N3CCC(N)CC3)n2)cnn1C` it is 19.4%; for `CCC1=N[C@@]2(CC[C@@H]3CN(Cc4ccc(Cl)cc4)C[C@@H]32)C(=O)N1` it is 3.01%.
The figure for `CN1[C@@H](C(=O)NCC2CC2)C[C@@H]2CN(Cc3ccco3)C[C@@H]21` is 17.1%.
The figure for `Cn1cc(C(=O)N2CC[C@@H]3[C@@H]2CCN3Cc2cccc(C#N)c2)cn1` is 3%; for `CC(C)NC(=O)c1nc2c(s1)CCCN2Cc1ccccc1` it is 38.5%; for `NCC1Cc2cccc(-c3nccc(N4CCC(O)CC4)n3)c2O1` (configuration not stated) it is 34.3%.
As to `CN1CCN(S(=O)(=O)c2ccc(Sc3nccn3C)nc2)CC1`, the Percent Effect is -3.37%.
